{
  "source": "PubChem BioAssay (Tox21)",
  "note": "Values joined by “and” are separate entries in the source; they are usually repeats but may differ in a detail not shown here. Identical values can stand only once. Records with an inconclusive call do not appear. Active and inactive are the calls of the source. Calls follow the shape of the dose curve; as a rule, active = well fitted activation curve with a large enough effect in the repeat runs; inconclusive = weak or mixed curves; inactive = no such curve, though single readings can be large or run the other way. % is scaled to controls: 0 for no effect and ±100 for the full control effect; potency is read from the fitted curve at half-maximal effect.",
  "data": [
    {"molecular_target": "Nuclear receptor subfamily 1 group I member 2 (Homo sapiens) (UniProt O75469)", "sequence (O75469 whole entry, looked up)": "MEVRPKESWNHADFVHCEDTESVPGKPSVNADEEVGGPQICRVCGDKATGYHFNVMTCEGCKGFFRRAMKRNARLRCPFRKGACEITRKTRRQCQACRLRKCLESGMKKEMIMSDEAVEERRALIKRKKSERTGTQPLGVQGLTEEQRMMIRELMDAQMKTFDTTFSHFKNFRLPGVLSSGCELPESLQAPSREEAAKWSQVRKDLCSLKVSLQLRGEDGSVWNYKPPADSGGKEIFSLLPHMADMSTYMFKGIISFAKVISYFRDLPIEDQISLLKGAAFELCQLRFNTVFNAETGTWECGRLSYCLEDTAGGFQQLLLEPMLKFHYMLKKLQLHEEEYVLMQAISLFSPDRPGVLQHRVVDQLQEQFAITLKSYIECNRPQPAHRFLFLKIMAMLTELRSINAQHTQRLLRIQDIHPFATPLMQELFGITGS", "assay": "Human pregnane X receptor (PXR) small molecule agonists, qHTS assay (AID 1346982); also: nearly all actives have a fitted effect of over 35% in size", "conditions": "PXR-Luc HepG2, CYP3A4 luciferase reporter, 24 h; series mostly up to 92.4 µM; activation: at the top concentration", "from_the_text": "National Center for Advancing Translational Sciences [NCATS]\nNIH Chemical Genomics Center [NCGC]\nU.S. Environmental Protection Agency [EPA]\nNational Institutes of Environmental Health Sciences [NIEHS]\nNational Toxicology Program [NTP]\nThe human pregnane X receptor (hPXR) regulates the expression of several drug metabolizing enzymes and induction of these proteins is a major mechanism for developing drug resistance in cancer. One such key enzyme catalyzing the drug metabolism is cytochrome P450 3A4 (CYP3A4). Changes in CYP3A4 expression affect drug metabolism, thereby reducing the therapeutic efficacy and altering toxicological response to a drug and which finally causes adverse drug interaction. To screen Tox21 libraries for compounds that activate hPXR-mediated CYP3A4 gene expression, PXR-Luc HepG2 cells were used.\nPXR-Luc HepG2 cells were dispensed at 2,000 per well in 5uL of assay medium containing 5% charcoal-stripped FBS into white solid bottom 1536-well plates (Corning Life Sciences, Corning, NY) using a Multidrop Combi (Thermo Scientific, Waltham, MA) dispenser. The assay plates were incubated at 37 C and 5% CO2 for 5hr, and then 23nL of compounds dissolved in DMSO and positive control were transferred using a Pintool station (Wako, San Diego, CA). The assay plates were incubated at 37C and 5% CO2 for 24hr. For luciferase read, 4uL of ONE-Glo reagent (Promega Corporation, Madison, WI) was added to each well of the assay plates using Flying Reagent Dispenser (FRD, Aurora Discovery, San Diego, CA) and incubated the assay plates at room temperature for 30min. The luminescence signal was quantified using a ViewLux plate reader (Perkin Elmer, Shelton, CT).", "values": [
      {"molecule": "Oc1ccc(Cc2ccc(O)cc2)cc1", "Potency": "54.9 µM (active)"},
      {"molecule": "Cc1ccc2c(c1)C1CN(C)CCC1N2", "note": "(stereo not given)", "activation": "-3.35% [at 19 µM] (inactive)"},
      {"molecule": "Cc1ccc(-c2nc3ccc(C)cn3c2CC(=O)N(C)C)cc1", "Potency": "23.7 µM (active)"},
      {"molecule": "CCc1ccc(C2CCNCC2)cc1", "activation": "19.7% [at 42.5 µM] (inactive)"},
      {"molecule": "Nc1c(Cl)c(F)nc(OCC(=O)O)c1Cl", "activation": "-5.83% (inactive)"},
      {"molecule": "N=C(N)[Se]", "activation": "1.64% (inactive)"},
      {"molecule": "ClC(Cl)(Cl)Cl", "activation": "3.43% (inactive)"},
      {"molecule": "C=CCC1(C(C)CC)C(=O)NC(=O)NC1=O", "note": "(stereo not given)", "activation": "-2.42% [at 42.5 µM] (inactive)"},
      {"molecule": "C=CC1(C)OC(=O)N(c2cc(Cl)cc(Cl)c2)C1=O", "note": "(stereo not given)", "Potency": "60.8 µM (active) and 54.5 µM (active)"},
      {"molecule": "CC(C)[N+](C)(CCC(C(N)=O)(c1ccccc1)c1ccccc1)C(C)C", "activation": "5.78% [at 42.5 µM] (inactive)"},
      {"molecule": "O=C(NC(=O)c1c(F)cccc1F)Nc1cc(Cl)c(F)c(Cl)c1F", "activation": "15.1% (inactive)"},
      {"molecule": "NC(=O)OCCCc1ccccc1", "activation": "-0.622% [at 42.5 µM] (inactive)"},
      {"molecule": "CC(C)(O)C(Cl)(Cl)Cl", "activation": "2.68% [at 42.5 µM] (inactive)"},
      {"molecule": "ClCCN1CCCC1", "activation": "-2.55% [at 42.5 µM] (inactive)"},
      {"molecule": "O=P(O)(O)c1ccccc1", "activation": "5.79% (inactive)"},
      {"molecule": "CNC(=O)NC(O)C(Cl)(Cl)Cl", "note": "(stereo not given)", "activation": "-13.2% [at 42.5 µM] (inactive)"},
      {"molecule": "C1CN2CCC1CC2", "activation": "-12.2% [at 42.5 µM] (inactive)"},
      {"molecule": "CN(C)C(=O)Oc1cc(OC(=O)N(C)C)cc(C(O)CNC(C)(C)C)c1", "note": "(stereo not given)", "activation": "-0.989% [at 42.5 µM] (inactive)"},
      {"molecule": "C=CC=O", "activation": "6.28% (inactive)"},
      {"molecule": "CC#Cc1cc(C)nc(Nc2ccccc2)n1", "Potency": "30.6 µM (active)"},
      {"molecule": "CCCOC(=O)c1cncn1C(C)c1ccccc1", "note": "(stereo not given)", "activation": "9.14% [at 42.5 µM] (inactive)"},
      {"molecule": "CC(C)NCC(O)c1ccc([N+](=O)[O-])cc1", "note": "(stereo not given)", "activation": "-0.363% [at 42.5 µM] (inactive)"},
      {"molecule": "Cn1c(N)nc2c3cccnc3ccc21", "Potency": "51.8 µM (active)"},
      {"molecule": "O=C(Cl)C(Cl)Cl", "activation": "4.42% (inactive)"},
      {"molecule": "CC(C)C(C)(N)C#N", "note": "(stereo not given)", "activation": "0.917% (inactive)"},
      {"molecule": "O=[N+]([O-])CCO", "activation": "3.03% (inactive)"},
      {"molecule": "CCNP(=S)(OC)O/C(C)=C/C(=O)OC(C)C", "note": "(stereo not given)", "Potency": "9.69 µM (active)"},
      {"molecule": "BrCC1CO1", "note": "(stereo not given)", "activation": "4.58% (inactive)"},
      {"molecule": "CC(C)c1ccc(O)cc1", "activation": "5.3% (inactive)"},
      {"molecule": "CN(CCO)CCO", "activation": "17.5% (inactive)"},
      {"molecule": "CC(=O)OCC1=C(C(=O)O)N2C(=O)[C@@H](N)[C@H]2SC1", "activation": "-3.67% [at 19 µM] (inactive)"},
      {"molecule": "O=C(Cl)CCl", "activation": "-8.09% (inactive)"},
      {"molecule": "CCN(CCO)CCn1c(Cc2ccccc2)nc2c1c(=O)n(C)c(=O)n2C", "activation": "24.6% [at 42.5 µM] (inactive)"},
      {"molecule": "CN1COCN(Cc2cnc(Cl)s2)/C1=N\\[N+](=O)[O-]", "activation": "-3.72% (inactive)"},
      {"molecule": "COC(=O)c1ccc(CBr)cc1", "Potency": "55.1 µM (active)"},
      {"molecule": "CC(Cl)(Cl)Cl", "activation": "-1.2% (inactive)"},
      {"molecule": "CCCN1CCC[C@@H]2Cc3[nH]ncc3C[C@H]21", "activation": "-3.53% [at 42.5 µM] (inactive)"},
      {"molecule": "CCOP(=S)(OCC)SCCl", "activation": "7.14% (inactive)"},
      {"molecule": "CCOc1cc(OP(=S)(OC)OC)nc(CC)n1", "activation": "13.8% (inactive)"},
      {"molecule": "CCN1CCCC1CNC(=O)C(O)(c1ccccc1)c1ccccc1", "note": "(stereo not given)", "activation": "-1.75% [at 42.5 µM] (inactive)"}
    ]}
  ]
}
